ST2 IL33 inh: IL1RL1 inhibition; Q01638; 78,000 compounds, 2.3% hits; AlphaLISA ST2-Fc/biotin-IL-33 interaction, 1 h; inhibition, % for hits at 17 µM; in the data active = inhibition above about 30%
Target sequence (Q01638 whole entry, looked up): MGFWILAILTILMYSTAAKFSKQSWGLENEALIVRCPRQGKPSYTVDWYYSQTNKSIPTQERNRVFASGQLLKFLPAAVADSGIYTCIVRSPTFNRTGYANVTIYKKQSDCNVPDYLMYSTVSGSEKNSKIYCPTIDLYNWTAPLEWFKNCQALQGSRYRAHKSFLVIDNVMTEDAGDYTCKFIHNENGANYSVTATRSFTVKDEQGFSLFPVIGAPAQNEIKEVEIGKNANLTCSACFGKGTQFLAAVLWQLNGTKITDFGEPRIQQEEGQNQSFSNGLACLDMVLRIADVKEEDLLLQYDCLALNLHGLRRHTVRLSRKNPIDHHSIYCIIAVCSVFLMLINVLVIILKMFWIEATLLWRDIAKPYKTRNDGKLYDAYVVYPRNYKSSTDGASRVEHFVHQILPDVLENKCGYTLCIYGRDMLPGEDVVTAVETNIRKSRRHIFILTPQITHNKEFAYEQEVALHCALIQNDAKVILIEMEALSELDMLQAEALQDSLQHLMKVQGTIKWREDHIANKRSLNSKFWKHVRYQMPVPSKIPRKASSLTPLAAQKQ
Hits are given with their value; . = inactive; ! = not confirmed by another sample. Many of the other results were omitted from the sample, so hits are more common in it than they were.

SMILES	ST2 IL33 inh
Cc1n[nH]c(C)c1S(=O)(=O)N1CCC(C(=O)N2CCN(c3ccccn3)CC2)CC1	.
COc1ccc(Nc2ccc(OC)cc2)cc1	70%
O=C(Nc1ccccc1)c1ccc(S(=O)(=O)N2CCCCC2)cc1	.
Cc1ccc(NCC(O)Cn2c(C)c(C)c3ccccc32)cc1 (centres undefined)	36%!
Cc1cc2cc(C(=O)NC(C)c3cnn(-c4ccccc4)c3C)ccc2o1 (centres undefined)	.
CC1(C)C(c2ccccc2)=[N+]([O-])C(c2ccccc2[N+](=O)[O-])N1O (centres undefined)	.
c1ccc(CCCCNc2nc(-c3ccncc3)nc3c2CNC3)cc1	.
COc1ccc(C(=O)c2ccccc2)c(OCC(=O)N(C)C)c1	.
O=C1CCCC2=C1C(c1ccc(OCc3ccc([N+](=O)[O-])cc3)cc1)C1=C(CCCC1=O)N2	.
CCOC(=O)c1c(C)n(C)c2ccc(OC(=O)c3cccc(Br)c3)cc12	.
CC(=O)NC(=Nc1nc(C)c2cc(C)ccc2n1)NC(C)=O	.
Cc1cc(Br)cc2c1N(C)C(=O)C2=O	.
COc1ccc(N=Cc2c(O)c([N+](=O)[O-])cc3oc4c(c23)CCCC4)cc1	.
CCN(CC)S(=O)(=O)c1ccc2oc(C(=O)NC(C)c3ccccc3)c(C)c2c1 (centres undefined)	.
Cc1cccc(NC(=O)Cn2c(=O)n(-c3ccc(F)cc3F)c(=O)c3sccc32)c1	.
O=C(Nc1ccc(Cl)cc1)c1cnccn1	.
O=C(Cc1ccc(Cl)cc1)NC1CC(=O)N(c2ccc(F)cc2)C1 (centres undefined)	.
COc1ccc(/C(N)=N\OC(=O)c2ccc3c(c2)OCO3)cc1	.
COc1ccccc1Nc1ncnc2ccc(Br)cc12	.
CC(C)Cn1c(NCCCO)nc2c1c(=O)[nH]c(=O)n2C	.
CC1=C[C@@H](CNC(=O)c2ccccc2)[C@H](C(C)C)C[C@H]1CC(=O)O	.
Cc1ccc(-c2csc(/C(C#N)=C/c3ccc(Br)o3)n2)c(C)c1	60%
CC1=C(/C=C/c2ccc(Cl)cc2Cl)C(=O)c2ccccc2C1=O	37%
O=C1c2ccccc2C(=O)N1c1cccc(-c2csc(=Nc3ccccc3)n2CCO)c1	48%
O=C1CC(c2cccs2)CC2=C1C(c1cccc(F)c1)Nc1ccccc1N2 (centres undefined)	30%
SMILES	ST2 IL33 inh
COc1cc(C=C2C(=O)OC(C)(c3ccccc3)OC2=O)ccc1OCc1cccc(C(=O)O)c1 (centres undefined)	.
O=[N+]([O-])c1ccc(S(=O)(=O)N2CCN(CCCc3ccccc3)CC2)cc1	34.0%
COC(=O)C1C(=O)C2=C(CC1C)NC(C)=C(C(=O)OCCOC(C)C)C2c1ccc(C)s1 (centres undefined)	.
COc1ccc(C2C(C#N)=C(N)Oc3n[nH]c(-c4ccc5ccccc5c4)c32)cc1OC (centres undefined)	.
CCOc1ccc(NC(=O)c2ccccc2F)cc1	.
O=[N+]([O-])c1cc(Br)cc(C=Nc2ccc(Br)cc2)c1O	.
O=C(c1cc(COc2ccc3c(c2)CCCC3)on1)N1CCCC1c1nccs1 (centres undefined)	.
Cc1cc(C)n(CC(O)Cn2c(C)c(C)c3ccccc32)n1 (centres undefined)	.
CC(=O)N1CCc2cc(S(=O)(=O)NCC(=O)NCc3ccccc3)ccc21	.
O=C(CSC1=NC(=O)C(Cc2ccccc2)C(=O)N1)Nc1ccccn1 (centres undefined)	.
Cc1ccccc1OCCn1cc(C=C2C(=O)N(C)C(=O)N(C)C2=O)c2ccccc21	.
O=C1NN(c2cccc(Br)c2)C(=O)/C1=C\c1ccccc1	.
COc1ccccc1Cc1nc2ccccc2n(CC(=O)c2ccccc2)c1=O	.
Cc1ccc(NC2=CC(=NS(=O)(=O)c3cccs3)c3ccccc3C2=O)c(C)c1	89.0%
CN(C)c1ccc(-c2nnc([C@H]3CCN(Cc4ccc(C#N)cc4)C3)o2)cc1	.
CCN(CC)C(=O)C1=C(C)Nc2nc3ccccc3n2C1c1ccccc1Cl (centres undefined)	.
O=C1c2ccccc2NC(c2ccc(Br)cc2)N1Cc1ccccc1 (centres undefined)	.
CCCCN(C)CCNC(=O)c1cn(CC(C)C)c(=O)c2c1c1ccccc1n2C	.
Cc1ccccc1OCC(=O)N1N=C(c2cccc(Br)c2)CC1(O)C(F)(F)F (centres undefined)	.
CC(C)C1(O)C=C2C(=O)CC3C(C)(C(=O)O)CCCC3(C)C2CC1 (centres undefined)	30%
CC(=O)c1ccc(NC(=O)c2cccc(C)c2)cc1	.
COc1ccc(NC(=O)C(C)(C)Oc2ccc(Cl)cc2)cc1OC	.
COc1cccc2c(=O)n(CCN3CCOCC3)cnc12	.
CSC1=N/C(=C\c2cc3c(cc2Br)OCO3)C(=O)S1	.
O=C1NCCc2c1[nH]c1ccc([N+](=O)[O-])cc21	30%
Cc1ccc(C)c(NC(=O)C2CCCN(S(=O)(=O)c3cnc[nH]3)C2)c1 (centres undefined)	.
Cc1cccc(N2C(=O)c3ccc(-c4nnc(-c5ccccc5)o4)cc3C2=O)c1	.
CCOc1ccc(S(=O)(=O)NCCO)cc1	.
